# Laboratory results: PubChem BioAssay (Tox21)
# Where “and” joins values, the source holds several entries; their conditions need not be identical. Identical values can stand only once. Results filed as inconclusive are left out. A call without a number means that no potency is given here. Where a structure was tested more than once in an assay, its records may differ in their call. Calls of active or inactive are those of the source. Calls come from the whole dose curve; as a rule, active = well fitted curve in the direction sought with a large enough effect in the repeat runs; inconclusive = weak or mixed curves; inactive = no such curve, though single readings can be large; an effect the other way counts as inactive or inconclusive.
# Columns and labels:
# [1] = qHTS RealTime-Glo MT Cell Viability Assay in HepG2 cells - 40 hour (AID 1224870); settings: RealTime-Glo luminescence; series mostly up to 76.8 µM; note: nearly all actives have a fitted effect of over 50% in size
# Method in brief: (§1)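 HepG2 cells (600/well) mixed with RealTime-Glo MT reagent, settled 5 h at 37 C/5% CO2 before compound addition. Nonlytic NanoLuc luminescence from viable-cell prosubstrate reduction read repeatedly during 40 h treatment at 37 C.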
# [2] = A CellTox Green Cytotoxicity Assay to monitor cytotoxicity in HEK293 cells - 40 hour (AID 1224871); settings: CellTox Green fluorescence; series mostly up to 76.8 µM; note: nearly all actives have a fitted effect of over 45% in size; note: potency is the fitted concentration of half-maximal effect
# Method in brief: (§2)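 Fluorescence intensity, read at 0, 8, 16, 24, 32 and 40 h of compound treatment, reflected dye binding to DNA of dead HEK293 cells; compounds (23 nL, DMSO) were added 5 h after plating cells with reagent.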
# [3] = qHTS RealTime-Glo MT Cell Viability Assay in HEK293 cells - 16 hour (AID 1224872); settings: RealTime-Glo luminescence; series mostly up to 76.8 µM; note: nearly all actives have a fitted effect of over 50% in size; note: potency is the fitted concentration of half-maximal effect
# Method in brief: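 Luminescence generated by NanoLuc from substrate produced by living HEK293 cells served as the viability signal. Each value reflects the reading at its stated time point during continuous 40 h compound exposure at 37 C.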
# [4] = qHTS RealTime-Glo MT Cell Viability Assay in HepG2 cells - 8 hour (AID 1224873); settings: RealTime-Glo luminescence; series mostly up to 76.8 µM; note: nearly all actives have a fitted effect of over 55% in size
# Method in brief: as §1
# [5] = qHTS RealTime-Glo MT Cell Viability Assay in HEK293 cells - 40 hour (AID 1224874); settings: RealTime-Glo luminescence; max response: stronger effect = lower value; note: nearly all actives have a fitted effect of over 50% in size; note: potency is the fitted concentration of half-maximal effect
# Method in brief: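 Viable HEK293 cells reduce a cell-permeant prosubstrate; the product diffuses out and is consumed by NanoLuc in the medium to give light. Compounds went in after a 5 h incubation and plates were read over the treatment course.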
# [6] = A CellTox Green Cytotoxicity Assay to monitor cytotoxicity in HEK293 cells - 24 hour (AID 1224875); settings: CellTox Green fluorescence; series mostly up to 76.8 µM; note: nearly all actives have a fitted effect of over 45% in size
# Method in brief: as §2
# [7] = A CellTox Green Cytotoxicity Assay to monitor cytotoxicity in HepG2 cells - 16 hour (AID 1224876); settings: CellTox Green fluorescence; series mostly up to 76.8 µM; note: nearly all actives have a fitted effect of over 45% in size; note: potency is the fitted concentration of half-maximal effect
# Method in brief: (§3)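 Using 1536-well format, dye-containing HepG2 suspension was seeded, allowed 5 h at 37 C/5% CO2, dosed by pintool with compounds, positive and negative controls, and imaged for fluorescence across 40 h.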
# [8] = qHTS RealTime-Glo MT Cell Viability Assay in HepG2 cells - 32 hour (AID 1224877); settings: RealTime-Glo luminescence; series mostly up to 76.8 µM; note: nearly all actives have a fitted effect of over 55% in size
# Method in brief: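 Tox21 10K library screened in qHTS format on HepG2 cells carrying RealTime-Glo reagents. Compounds were added after a 5 h preincubation, and the luminescent signal from continuous culture was measured repeatedly during 40 h treatment.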
# [9] = A CellTox Green Cytotoxicity Assay to monitor cytotoxicity in HepG2 cells - 24 hour (AID 1224878); settings: CellTox Green fluorescence; series mostly up to 76.8 µM; note: nearly all actives have a fitted effect of over 45% in size; note: potency is the fitted concentration of half-maximal effect
# Method in brief: as §3
# [10] = A CellTox Green Cytotoxicity Assay to monitor cytotoxicity in HepG2 cells - 40 hour (AID 1224879); settings: CellTox Green fluorescence; series mostly up to 76.8 µM; note: nearly all actives have a fitted effect of over 40% in size; note: potency is the fitted concentration of half-maximal effect
# Method in brief: as §3
SMILES,Potency [1],Potency [2],Potency [3],Potency [4],max response [5],Potency [6],Potency [7],Potency [8],Potency [9],Potency [10],Potency [5]
CC1COc2ccccc2N1C(=O)C(Cl)Cl (centres undefined),inactive,inactive,inactive,inactive,-21% (inactive),inactive,inactive,inactive,inactive,inactive,–
CC(=O)Nc1ccc(C(=O)O)cc1,inactive,inactive,–,inactive,0.373% (inactive) and -0.782% (inactive),inactive,inactive,inactive,inactive,inactive,–
C=C(C)C(=O)OCCC[Si](OC)(OC)OC,inactive,inactive,inactive,inactive,1.98% (inactive) and 0.0703% (inactive),inactive,–,inactive,inactive,inactive,–
CCCCC/C=C\C/C=C\CCCCCCCC(=O)OC,inactive,inactive and 54.9 µM (active),inactive,inactive,3.92% (inactive) and -0.83% (inactive),inactive,–,inactive,inactive,inactive,–
C[C@@H](O)[C@H]1C(=O)N2C(C(=O)O)=C(S[C@@H]3CN[C@H](C(=O)N(C)C)C3)[C@H](C)[C@H]12,inactive,inactive,inactive,inactive,2.43% (inactive) and 4.85% (inactive),inactive,–,inactive,inactive,inactive,–
CCC(C)C=O (centres undefined),inactive,inactive,–,inactive,-3.52% (inactive),inactive,–,inactive,inactive and 21.9 µM (active),inactive,3.09 µM (active)
CCc1ccc(O)cc1,inactive,inactive,inactive,inactive,3.14% (inactive) and 3.17% (inactive),inactive,–,inactive,inactive,inactive,–
Nc1nc2ncc(CNc3ccc(C(=O)N[C@@H](CCC(=O)O)C(=O)O)cc3)nc2c(=O)[nH]1,inactive,inactive,inactive,inactive,21.4% (inactive) and 0.94% (inactive),inactive,–,inactive,inactive,inactive,–
Clc1ccc(Cl)c(Cl)c1Cl,inactive,inactive,inactive,inactive,0.667% (inactive) and -4.21% (inactive),inactive,–,inactive,inactive,inactive,–
CNC[C@H](O)[C@@H](O)[C@H](O)[C@H](O)CO,inactive,inactive,inactive,inactive,8.02% (inactive) and 0.166% (inactive),inactive,–,inactive,inactive,inactive,–
O=c1c(-c2ccc(O)cc2)coc2cc(O)ccc12,inactive,inactive,inactive,inactive,–,inactive,inactive,inactive,inactive,inactive,–
CC1CC(OC(=O)c2ccccc2O)CC(C)(C)C1 (centres undefined),inactive,48.5 µM (active) and inactive,–,inactive,-10.4% (inactive) and -7.39% (inactive) and -13.1% (inactive),inactive,inactive,inactive,inactive,inactive,–
CCCCC(CC)COC(=O)/C=C\C(=O)OCC(CC)CCCC (centres undefined),inactive,inactive,inactive,–,1.02% (inactive) and -3.16% (inactive),inactive,inactive,inactive,inactive,inactive,–
CC(=O)CCc1ccccc1,inactive,inactive,inactive,inactive,1.52% (inactive) and -3.07% (inactive),inactive,–,inactive,inactive,inactive,–
CC(C)(CO)COC(=O)C(C)(C)CO,inactive,inactive,inactive,inactive,0.943% (inactive) and 3.19% (inactive),inactive,–,inactive,inactive,inactive,–
Cn1c([N+](=O)[O-])cnc1COC(N)=O,inactive,inactive,–,inactive,0.779% (inactive) and 12.4% (inactive),inactive,inactive,inactive,inactive,inactive,–
CC1(C)CC(N=C=O)CC(C)(CN=C=O)C1 (centres undefined),inactive,inactive,inactive,inactive,8.76% (inactive) and 2.25% (inactive),inactive,–,inactive,inactive,inactive,–
OC1CCCC1,inactive,inactive,inactive,inactive,8.58% (inactive) and -2.67% (inactive),inactive,inactive,inactive,inactive,inactive,–
COC(=O)Nc1nc2ccc(Sc3ccccc3)cc2[nH]1,inactive,21.3 µM (active),1.38 µM (active) and 1.9 µM (active),inactive,–,inactive,–,inactive,inactive and 10.7 µM (active),1.55 µM (active) and 848 nM (active),616 nM (active) and 848 nM (active)
CC(=O)[C@@]1(O)CC[C@H]2[C@@H]3CCC4=CC(=O)CC[C@]4(C)[C@H]3CC[C@@]21C,inactive,inactive,inactive,inactive,–,inactive,inactive,inactive,inactive,inactive,–
O=C1O[C@H](CO)[C@@H](O)[C@H](O)[C@H]1O,inactive,inactive,inactive,inactive,1.84% (inactive) and 0.71% (inactive),inactive,–,inactive,inactive,inactive,–

SMILES,Potency [1],Potency [2],Potency [3],Potency [4],max response [5],Potency [6],Potency [7],Potency [8],Potency [9],Potency [10],Potency [5]
NCCc1ccc(O)c(O)c1,inactive,inactive,–,inactive,-0.912% (inactive) and 5.76% (inactive),inactive,inactive,inactive,inactive,inactive,–
Nc1cc(-c2ccncc2)c[nH]c1=O,inactive,inactive,inactive,inactive,-8.6% (inactive) and 7.61% (inactive),inactive,–,inactive,inactive,inactive,–
CC#C[C@]1(O)CC[C@H]2[C@@H]3CCC4=CC(=O)CCC4=C3[C@@H](c3ccc(N(C)C)cc3)C[C@@]21C,inactive,inactive,49 µM (active),inactive,–,inactive,inactive,–,inactive,inactive,49 µM (active)
C=C(C)C(=O)OCC(CC)(COC(=O)C(=C)C)COC(=O)C(=C)C,inactive,inactive and 42.9 µM (active),inactive,inactive,2.46% (inactive) and 6.81% (inactive),–,inactive and 42.9 µM (active),inactive,inactive and 38.2 µM (active),inactive and 42.9 µM (active),–
Oc1ccc2ccccc2c1N=Nc1ccccc1,inactive,inactive,inactive,inactive,32.3% (inactive),inactive,inactive,inactive,inactive,inactive,–
CCCCOCCOCCOC(=O)CCCCC(=O)OCCOCCOCCCC,inactive,inactive,inactive,inactive,3.67% (inactive) and 5.42% (inactive),inactive,–,inactive,inactive,inactive,–
CCCCCCOC(C)=O,inactive,inactive,inactive,inactive,0.539% (inactive) and -29.1% (inactive),inactive,–,inactive,inactive,inactive,–
OC[C@@H](O)[C@@H](O)[C@H](O)[C@@H](O)CO,inactive,inactive,inactive,inactive,-13% (inactive) and 0.936% (inactive),inactive,–,inactive,inactive,inactive,–
O=S(=O)(Oc1ccc(Cl)cc1Cl)c1ccccc1,inactive,inactive,–,inactive,-21.1% (inactive),inactive,inactive,inactive,inactive,inactive,14 µM (active)
c1ccc2[nH]cnc2c1,inactive,inactive,inactive,inactive,-5.47% (inactive) and 1.04% (inactive),inactive,–,inactive,inactive,inactive,–
COCC(C)O (centres undefined),inactive,inactive,inactive,inactive,-1.03% (inactive) and -1.56% (inactive),inactive,–,inactive,inactive,inactive,–
CCCCCC/C=C/CCCCCCCC(=O)O,inactive,inactive,inactive,inactive,2.68% (inactive) and -1.87% (inactive),inactive,–,inactive,inactive,inactive,–
CC(C)(C)C(=O)C1C(=O)c2ccccc2C1=O,inactive,inactive,inactive,inactive,-29.9% (inactive) and -11.1% (inactive),inactive,–,inactive,inactive,54.4 µM (active) and inactive,–
CCc1ccccc1O,inactive,54.7 µM (active) and inactive,inactive,inactive,-2.02% (inactive),inactive,inactive,inactive,inactive,inactive,–
Cc1ccc(C(=O)O)o1,inactive,inactive,–,inactive,2.67% (inactive) and -10.1% (inactive),inactive,inactive,inactive,inactive,inactive,–
Oc1ccc2ccccc2c1,inactive,inactive,–,inactive,17.4% (inactive) and 0.276% (inactive),inactive,inactive,inactive,inactive,inactive,–
CC(C)(N=C=O)c1cccc(C(C)(C)N=C=O)c1,inactive,inactive,inactive,inactive,0.966% (inactive),inactive,inactive,inactive,inactive,inactive,–
CCCCC(CC)COC(C)=O (centres undefined),inactive,inactive,inactive,inactive,1.23% (inactive) and 1.38% (inactive),inactive,–,inactive,inactive,inactive,–
CN(CCOc1ccc(CC2SC(=O)NC2=O)cc1)c1ccccn1 (centres undefined),inactive,inactive,inactive,inactive,-1.82% (inactive),inactive,inactive,inactive,inactive,inactive,–
NCc1cccc(CN)c1,inactive,–,inactive,inactive,-20.2% (inactive) and 8.99% (inactive),–,–,inactive,inactive,inactive,–
